Here are results for three molecules from PubChem BioAssay (EPA / NIEHS).

Read-out in experiment [1]: Pyruvate Dehydrogenase Kinase 4 (PDK4), PDK4 (gene 5166)
Description: LTEA_HepaRG_PDK4: Life Technologies and Expression Analysis (LTEA) Assay for Pyruvate Dehydrogenase Kinase 4 (PDK4) using HepaRG (AID 2283525). The note with it: mRNA level, 48 h; actives raise or lower the signal. The essentials:
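In this multiplexed human HepaRG expression assay, cells are treated 48 h with test chemicals across an eight-point range starting at 100 uM. PDK4 mRNA changes, normalized to ACTB/GAPDH/POLR2A, are fitted in both directions relative to vehicle.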

Read-out in experiment [2]: NAD(P)H dehydrogenase [quinone] 1 (NQO1), NQO1 (gene 1728)
Description: LTEA_HepaRG_NQO1: Life Technologies and Expression Analysis (LTEA) Assay for NAD(P)H dehydrogenase [quinone] 1 (NQO1) using HepaRG (AID 2283526). The note with it: mRNA level, 48 h; actives raise or lower the signal. The essentials:
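Human HepaRG hepatic cells received chemicals for 48 h in serum-free induction medium with 0.5% DMSO, up to 100 uM. Expression was assessed by TaqMan qRT-PCR against housekeeping controls and fitted bidirectionally against DMSO.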

Read-out in experiment [3]: Nuclear factor erythroid 2-related factor 2 (Homo sapiens) (UniProt Q16236)
Description: LTEA_HepaRG_NFE2L2: Life Technologies and Expression Analysis (LTEA) Assay for Nuclear factor erythroid 2-related factor 2 (NFE2L2) Transcription Factor using HepaRG (AID 2283527).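 Note: TaqMan qRT-PCR transcript level normalised to ACTB GAPDH and POLR2A housekeeping genes.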 The note with it: mRNA level, 48 h; actives raise or lower the signal. The essentials:
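Transcript level of NFE2L2 is the read-out, measured by microfluidic TaqMan qRT-PCR and normalized to three housekeeping genes. Human HepaRG cultures received test chemical for 48 h at up to 100 uM in half-log steps. Gain or loss of signal is fitted relative to 0.5% DMSO.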

Read-out in experiment [4]: Signal transducer and activator of transcription 3 (Homo sapiens) (UniProt P40763)
Kind of experiment: LTEA_HepaRG_STAT3: Life Technologies and Expression Analysis (LTEA) Assay for Signal transducer and activator of transcription (STAT3) using HepaRG (AID 2283529). The note with it: mRNA level, 48 h; actives raise or lower the signal. The essentials: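 Read-out is STAT3 mRNA level by qRT-PCR, normalized to three housekeeping genes, in human HepaRG liver cells treated for 48 h. Concentrations ran from 100 uM downward in half-log steps; curves were fitted for gain or loss relative to 0.5% DMSO.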

Read-out in experiment [5]: solute carrier (SLCO1B1), SLCO1B1 (gene 10599)
Description: LTEA_HepaRG_SLCO1B1: Life Technologies and Expression Analysis (LTEA) Assay for solute carrier (SLCO1B1) using HepaRG (AID 2283530). The note with it: mRNA level, 48 h; actives raise or lower the signal. In short, it runs like this: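 Differentiated human HepaRG cells were exposed for 48 h in serum-free induction medium to eight half-log concentrations, top 100 uM, in 0.5% DMSO. SLCO1B1 mRNA was measured by qRT-PCR, normalized to ACTB, GAPDH and POLR2A, and fitted bidirectionally against DMSO.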

Read-out in experiment [6]: sulfotransferase 2A1 (SULT2A1), SULT2A1 (gene 6822)
Description: LTEA_HepaRG_SULT2A1: Life Technologies and Expression Analysis (LTEA) Assay for sulfotransferase 2A1 (SULT2A1) using HepaRG (AID 2283531). To be noted: mRNA level, 48 h; actives raise or lower the signal. In short, it runs like this: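 HepaRG human liver cells, 48 h exposure in serum-free induction medium to 8 half-log concentrations topping at 100 µM (0.5% DMSO), duplicate wells. SULT2A1 mRNA measured by TaqMan qRT-PCR, normalized to ACTB/GAPDH/POLR2A; bidirectional fit against DMSO.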

Read-out in experiment [7]: Transforming Growth Factor (TGFA), TGFA (gene 7039)
Description: LTEA_HepaRG_TGFA: Life Technologies and Expression Analysis (LTEA) Assay for Transforming Growth Factor (TGFA) using HepaRG (AID 2283532). The note with it: mRNA level, 48 h; actives raise or lower the signal. The essentials: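 HepaRG (human liver line), 48 h exposure, 8 conc. half-log down from 100 uM, 0.5% DMSO vehicle, duplicates; serum-free induction medium. TGFA mRNA by TaqMan qRT-PCR, ACTB/GAPDH/POLR2A normalization; gain/loss fit vs DMSO.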

Read-out in a further experiment: TIMP1, TIMP1 (gene 7076)
Kind of experiment: LTEA_HepaRG_TIMP1: Life Technologies and Expression Analysis (LTEA) Assay for TIMP1 using HepaRG (AID 2283534). To be noted: mRNA level, 48 h; actives raise or lower the signal. In short, it runs like this:
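Differentiated HepaRG cells exposed 48 h in serum-free induction medium, duplicates, eight half-log concentrations from 100 uM in 0.5% DMSO. TIMP1 mRNA by qRT-PCR normalized to ACTB, GAPDH, POLR2A; bidirectional fitting against DMSO.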

Read-out in experiment [8]: Tumor necrosis factor receptor 1 (TNFRSF1A), TNFRSF1A (gene 7132)
Kind of experiment: LTEA_HepaRG_TNFRSF1A: Life Technologies and Expression Analysis (LTEA) Assay for Tumor necrosis factor receptor 1 (TNFRSF1A) using HepaRG (AID 2283535). To be noted: mRNA level, 48 h; actives raise or lower the signal. The essentials:
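Differentiated HepaRG cells in serum-free induction medium, exposed 48 h in duplicate to 8 half-log concentrations up to 100 uM in 0.5% DMSO. TNFRSF1A mRNA by Fluidigm TaqMan qRT-PCR, normalized to ACTB, GAPDH, POLR2A; bidirectional fit.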

Read-out in experiment [9]: Thyroid Hormone Responsive (THRSP), THRSP (gene 7069)
Description: LTEA_HepaRG_THRSP: Life Technologies and Expression Analysis (LTEA) Assay for Thyroid Hormone Responsive (THRSP) using HepaRG (AID 2283536). The note with it: mRNA level, 48 h; actives raise or lower the signal. The essentials:
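mRNA induction or loss relative to 0.5% DMSO vehicle was fitted bidirectionally across an eight-point curve whose highest exposure was 100 uM. Human HepaRG liver cells received chemicals in duplicate over 48 h before RNA extraction.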

Read-out in experiment [10]: Cellular tumor antigen p53 (Homo sapiens) (UniProt P04637)
Kind of experiment: LTEA_HepaRG_TP53: Life Technologies and Expression Analysis (LTEA) Assay for Tumor Protein P53 (TP53) using HepaRG (AID 2283537). The note with it: mRNA level, 48 h; actives raise or lower the signal. The essentials:
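Differentiated HepaRG cells in serum-free induction medium exposed 48 h in duplicate to 8 half-log concentrations, top 100 uM, 0.5% DMSO. TP53 mRNA by TaqMan qRT-PCR (Fluidigm), normalized to ACTB, GAPDH, POLR2A; fitted bidirectionally versus DMSO.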

Read-out in experiment [11]: UDP glucuronosyltransferase (UGT1A1), UGT1A1 (gene 54658)
Description: LTEA_HepaRG_UGT1A1: Life Technologies and Expression Analysis (LTEA) Assay for UDP glucuronosyltransferase (UGT1A1) using HepaRG (AID 2283538). To be noted: mRNA level, 48 h; actives raise or lower the signal. In short, it runs like this: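 Human liver HepaRG cultures receive test chemical for 48 h, up to 100 uM in 0.5% DMSO, with phenobarbital induction controls. UGT1A1 mRNA is measured by qRT-PCR and normalized to ACTB, GAPDH and POLR2A.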

Read-out in experiment [12]: UDP glucuronosyltransferase (UGT1A6), UGT1A6 (gene 54578)
Description: LTEA_HepaRG_UGT1A6: Life Technologies and Expression Analysis (LTEA) Assay for UDP glucuronosyltransferase (UGT1A6) using HepaRG (AID 2283539). The note with it: mRNA level, 48 h; actives raise or lower the signal. The essentials:
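Differentiated HepaRG cells, ~100,000/well, were exposed for 48 h in serum-free induction medium with 0.5% DMSO to 8-point half-log series topping at 100 uM, in duplicate. mRNA measured by Fluidigm TaqMan qRT-PCR, normalized to ACTB, GAPDH and POLR2A.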

Read-out in experiment [13]: X-box binding protein 1 (XBP1), XBP1 (gene 7494)
Description: LTEA_HepaRG_XBP1: Life Technologies and Expression Analysis (LTEA) Assay for X-box binding protein 1 (XBP1) using HepaRG (AID 2283540). The note with it: mRNA level, 48 h; actives raise or lower the signal. In short, it runs like this: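 Differentiated human HepaRG cells in serum-free induction medium exposed 48 h in duplicate to eight half-log concentrations up to 100 uM in 0.5% DMSO. XBP1 mRNA measured by Fluidigm TaqMan qRT-PCR, normalized to ACTB, GAPDH, POLR2A; bidirectional fitting against DMSO.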

Experiment [14] in a line: LTEA_HepaRG_LDH_cytotoxicity: Cytotoxicity Assessment in the Life Technologies and Expression Analysis (LTEA) Assay (AID 2283563; active = hit-call score of the fitted dose curve at least 0.9, where 1 is the maximum;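 for AC50: LDH activity released into spent culture medium as a marker of cell death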). In short, it runs like this: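 Differentiated HepaRG cells in serum-free induction medium, exposed 48 h in duplicate to 8 half-log concentrations up to 100 uM in 0.5% DMSO. Cytotoxicity from LDH measured in spent medium, fit relative to DMSO.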

Experiment [15] in a line: TOX21_p53_BLA_p2_viability: Viability Assessment in the Tox21 HCT-116 p53 Agonism Beta-lactamase Assay, Phase 2 (AID 2283591; active = hit-call score of the fitted dose curve at least 0.9, where 1 is the maximum;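 note: compound exposure lasted 16 h at 37 °C; actives lower the ATP signal meaning cytotoxicity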). In short, it runs like this:
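Cytotoxicity readout: CellTiter-Glo ATP luminescence, 30 min at room temperature, after the beta-lactamase read. Cells were HCT116 exposed 16 h at 37C to compounds pin-transferred at 217-fold dilution from DMSO stocks.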

Read-out in experiment [16]: Transforming Growth Factor (TGFB1), TGFB1 (gene 7040)
Kind of experiment: LTEA_HepaRG_TGFB1: Life Technologies and Expression Analysis (LTEA) Assay for Transforming Growth Factor (TGFB1) Transporter using HepaRG (AID 2283533). The note with it: mRNA level, 48 h; actives raise or lower the signal. In short, it runs like this: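 Differentiated HepaRG cells exposed 48 hr in serum-free induction medium to eight half-log concentrations up to 100 uM (0.5% DMSO), duplicate; TGFB1 mRNA by TaqMan qRT-PCR normalised to ACTB, GAPDH, POLR2A; bidirectional fit against DMSO.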

Inconclusive results are not listed. Calls of active or inactive are those of the source. Rule for the calls, unless noted: active = hit-call score of the fitted dose curve at least 0.9, where 1 is the maximum; inactive = score below 0.9.

Cellular tumor antigen p53 (Homo sapiens), sequence (P04637 whole entry, looked up): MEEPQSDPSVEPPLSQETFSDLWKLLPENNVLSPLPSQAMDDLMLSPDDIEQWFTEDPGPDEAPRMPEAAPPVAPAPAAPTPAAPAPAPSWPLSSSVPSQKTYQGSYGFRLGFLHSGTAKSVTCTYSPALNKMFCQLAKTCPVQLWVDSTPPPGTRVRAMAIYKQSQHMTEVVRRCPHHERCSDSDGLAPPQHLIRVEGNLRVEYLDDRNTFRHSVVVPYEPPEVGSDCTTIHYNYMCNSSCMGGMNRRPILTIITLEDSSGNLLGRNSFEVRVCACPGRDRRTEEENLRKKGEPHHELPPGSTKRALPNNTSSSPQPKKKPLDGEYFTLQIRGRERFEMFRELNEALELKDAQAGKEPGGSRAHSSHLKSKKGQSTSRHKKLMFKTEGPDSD
Signal transducer and activator of transcription 3 (Homo sapiens), sequence (P40763 whole entry, looked up): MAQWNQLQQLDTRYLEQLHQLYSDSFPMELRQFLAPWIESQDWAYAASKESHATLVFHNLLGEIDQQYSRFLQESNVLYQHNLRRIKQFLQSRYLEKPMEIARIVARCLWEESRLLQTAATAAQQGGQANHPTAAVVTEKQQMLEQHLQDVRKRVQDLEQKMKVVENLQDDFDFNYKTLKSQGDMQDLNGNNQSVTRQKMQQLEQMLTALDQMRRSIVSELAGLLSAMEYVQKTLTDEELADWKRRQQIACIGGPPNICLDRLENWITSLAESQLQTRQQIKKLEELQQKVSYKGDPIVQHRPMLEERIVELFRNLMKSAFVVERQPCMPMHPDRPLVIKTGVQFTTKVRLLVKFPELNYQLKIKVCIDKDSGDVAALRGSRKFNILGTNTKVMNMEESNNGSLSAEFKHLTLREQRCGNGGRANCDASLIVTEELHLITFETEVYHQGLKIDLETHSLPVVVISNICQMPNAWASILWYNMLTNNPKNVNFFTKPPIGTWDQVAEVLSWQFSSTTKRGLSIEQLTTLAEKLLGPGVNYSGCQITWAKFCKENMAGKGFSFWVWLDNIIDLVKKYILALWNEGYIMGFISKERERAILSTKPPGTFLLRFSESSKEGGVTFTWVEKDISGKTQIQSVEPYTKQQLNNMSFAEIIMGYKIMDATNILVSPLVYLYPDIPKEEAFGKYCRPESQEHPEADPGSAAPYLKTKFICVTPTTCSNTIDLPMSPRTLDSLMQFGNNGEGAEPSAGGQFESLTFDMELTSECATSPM
Nuclear factor erythroid 2-related factor 2 (Homo sapiens), sequence (Q16236 whole entry, looked up): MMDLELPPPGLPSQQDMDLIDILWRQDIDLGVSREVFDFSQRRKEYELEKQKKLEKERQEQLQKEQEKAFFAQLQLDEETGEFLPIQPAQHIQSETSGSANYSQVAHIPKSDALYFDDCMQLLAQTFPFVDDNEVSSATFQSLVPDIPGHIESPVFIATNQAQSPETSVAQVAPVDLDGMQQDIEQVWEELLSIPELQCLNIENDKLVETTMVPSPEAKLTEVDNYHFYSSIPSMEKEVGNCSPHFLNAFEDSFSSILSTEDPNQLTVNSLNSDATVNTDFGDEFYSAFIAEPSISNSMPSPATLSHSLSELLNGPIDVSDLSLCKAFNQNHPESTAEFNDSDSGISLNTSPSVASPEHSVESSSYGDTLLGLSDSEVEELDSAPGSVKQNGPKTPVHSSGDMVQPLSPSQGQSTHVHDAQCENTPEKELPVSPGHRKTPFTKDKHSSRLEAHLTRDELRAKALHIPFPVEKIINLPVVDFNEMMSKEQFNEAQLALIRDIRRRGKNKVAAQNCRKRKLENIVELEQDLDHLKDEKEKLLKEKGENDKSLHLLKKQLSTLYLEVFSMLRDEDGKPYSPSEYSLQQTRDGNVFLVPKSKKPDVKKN

In the case of `O=P(OCCCl)(OCCCl)OCCCl`, the result in experiment [1], in experiment [2], in experiment [3], in experiment [4], in experiment [5] and in experiment [6] was inactive. Besides, the outcome in [7] was “inactive”; with TIMP1, TIMP1 (gene 7076), “inactive”; in [8] it was “inactive”; in experiment [9], “inactive”; in experiment [10], “inactive”; in [11] it was “inactive”. For the same molecule, the call in experiment [12], in experiment [13], in experiment [14] and in experiment [15] was inactive.

Regarding `CN(C)c1ccccc1`, the call in [1], in experiment [2], in experiment [3], in [4], in experiment [5] and in experiment [6] was inactive. The outcome in [7] is “inactive”; in experiment [16], “inactive”; in the experiment with TIMP1, TIMP1 (gene 7076) it was “inactive”; in experiment [8], “inactive”; in [9], “inactive”; in experiment [10], “inactive”. Moreover, the molecule was called inactive in experiment [11], in experiment [12], in experiment [13], in [14] and in experiment [15].

As usually defined, the AC50 is the concentration giving half of the maximal activity seen. On to `Cc1ccc(N=C=O)cc1N=C=O`, for which the concentration at half-maximal activity (AC50) is 19.6 µM (active) in experiment [1]; 38.9 µM (active) in [2]; 31.4 µM (active) in experiment [6]; 19.3 µM (active) in [9]; 33.1 µM (active) in experiment [14]. Besides, the outcome is “inactive” in experiment [3]; “inactive” in experiment [4]; “inactive” in experiment [5]; “inactive” in experiment [7]; “inactive” in [16]; “inactive” with TIMP1, TIMP1 (gene 7076). The molecule was called inactive in experiment [8], in experiment [10], in experiment [11], in experiment [12] and in [13].
